Reference: PubChem BioAssay AID1159580 (chemical genetic matrix, 2015)
In all, about 5,500 compounds went through this assay and about 2,000 (36%) were called active. Roughly 18% stayed inconclusive and do not appear here. No stated cut-off is given here; in the data, active means normalized growth mostly below about 0.91 (no sharp cut-off); inconclusive means no clear call, values can overlap the other calls; inactive means mostly above about 0.92. Some of the results follow.

Test: chemical genetic growth profiling, strain panel (AID 1159580);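 further: tested at 20 µM; growth read once vehicle control cultures reached saturation at 30 °C; 1 = growth at the plate median or of vehicle wells; lower values mean less growth of the strain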
Conditions: growth OD

Measured: normalized growth

COc1c2ccoc2nc2c(OC)c(OCC(O)C(C)(C)O)ccc12 (configuration not stated)
inactive: S. cerevisiae deletion strains, locus YJR075W, strain HOC1, hits give low values 1.07 | S. cerevisiae deletion strains, locus YKL009W, strain mrt4, hits give low values 0.944 | S. cerevisiae deletion strains, locus YKL068W, hits give low values 0.978 | S. cerevisiae deletion strains, locus YKL085W, strain MDH1 (second series), hits give low values 1 | S. cerevisiae deletion strains, locus YKL085W, strain MDH1, hits give low values 1 | S. cerevisiae deletion strains, locus YKL160W, strain elf1, hits give low values 1.03 | S. cerevisiae deletion strains, locus YKL190W, strain CNB1, hits give low values 0.979 | S. cerevisiae deletion strains, locus YKR001C, strain vps1, hits give low values 0.985 | S. cerevisiae deletion strains, locus YKR026C, strain gcn3, hits give low values 1.02 | S. cerevisiae deletion strains, locus YKR091W, strain srl3, hits give low values 1.01 | S. cerevisiae deletion strains, locus YLL001W, strain dnm1, hits give low values 1.03 | S. cerevisiae deletion strains, locus YLL026W, hits give low values 1.01 | S. cerevisiae deletion strains, locus YLL041C, strain sdh2, hits give low values 1.02 | S. cerevisiae deletion strains, locus YLR027C, strain aat2, hits give low values 1.03 | S. cerevisiae deletion strains, locus YLR039C, strain RIC1, hits give low values 0.974 | S. cerevisiae deletion strains, locus YLR058C, strain SHM2, hits give low values 0.991 | S. cerevisiae deletion strains, locus YLR102C, strain apc9, hits give low values 0.99 | S. cerevisiae deletion strains, locus YLR113W, strain HOG1, hits give low values 1.03 | S. cerevisiae deletion strains, locus YLR221C, strain rsa3, hits give low values 1.03 | S. cerevisiae deletion strains, locus YLR258W, strain gsy2, hits give low values 1.02 | S. cerevisiae deletion strains, locus YLR262C, strain YPT6 (second series), hits give low values 1.04 | S. cerevisiae deletion strains, locus YLR262C, strain YPT6, hits give low values 0.938 | S. cerevisiae deletion strains, locus YLR268W, strain sec22, hits give low values 1.02 | S. cerevisiae deletion strains, locus YLR320W, strain mms22, hits give low values 1.03 | S. cerevisiae deletion strains, locus YLR330W, strain CHS5, hits give low values 0.992 | S. cerevisiae deletion strains, locus YLR342W, strain FKS1 (second series), hits give low values 0.992 | S. cerevisiae deletion strains, locus YLR342W, strain FKS1, hits give low values 1.02 | S. cerevisiae deletion strains, locus YLR357W, strain rsc2, hits give low values 1.06 | S. cerevisiae deletion strains, locus YLR370C, strain arc18, hits give low values 1.01 | S. cerevisiae deletion strains, locus YLR371W, strain rom2, hits give low values 0.976 | S. cerevisiae deletion strains, locus YLR384C, strain iki3, hits give low values 1 | S. cerevisiae deletion strains, locus YLR418C, strain cdc73, hits give low values 1.04 | S. cerevisiae deletion strains, locus YML016C, strain PPZ1, hits give low values 0.99 | S. cerevisiae deletion strains, locus YML032C, strain rad52, hits give low values 0.974 | S. cerevisiae deletion strains, locus YML120C, strain ndi1, hits give low values 1.02 | S. cerevisiae deletion strains, locus YML124C, strain tub3, hits give low values 0.99 | S. cerevisiae deletion strains, locus YMR058W, strain fet3, hits give low values 1.03 | S. cerevisiae deletion strains, locus YMR078C, strain ctf18, hits give low values 0.97 | S. cerevisiae deletion strains, locus YMR125W, strain sto1, hits give low values 1.04 | S. cerevisiae deletion strains, locus YMR129W, hits give low values 1.01 | S. cerevisiae deletion strains, locus YMR205C, strain PFK2, hits give low values 1.04 | S. cerevisiae deletion strains, locus YMR223W, strain ubp8, hits give low values 0.961 | S. cerevisiae deletion strains, locus YMR231W, strain pep5, hits give low values 1 | S. cerevisiae deletion strains, locus YMR263W, strain SAP30, hits give low values 1.01 | S. cerevisiae deletion strains, locus YMR307W, strain GAS1, hits give low values 0.941 | S. cerevisiae deletion strains, locus YNL067W, strain RPL9B, hits give low values 1.03 | S. cerevisiae deletion strains, locus YNL071W, strain lat1, hits give low values 1.02 | S. cerevisiae deletion strains, locus YNL128W, strain TEP1, hits give low values 1.01 | S. cerevisiae deletion strains, locus YNL153C, strain GIM3, hits give low values 1.02 | S. cerevisiae deletion strains, locus YNL183C, strain NPR1, hits give low values 0.985 | S. cerevisiae deletion strains, locus YNL209W, strain ssb2, hits give low values 1.02 | S. cerevisiae deletion strains, locus YNL233W, strain BNI4, hits give low values 1.02 | S. cerevisiae deletion strains, locus YNL248C, strain rpa49, hits give low values 1.02 | S. cerevisiae deletion strains, locus YNL250W, strain rad50, hits give low values 0.989 | S. cerevisiae deletion strains, locus YNL271C, strain bni1, hits give low values 0.989 | S. cerevisiae deletion strains, locus YNL298W, strain CLA4, hits give low values 0.975 | S. cerevisiae deletion strains, locus YNL307C, strain MCK1, hits give low values 0.976 | S. cerevisiae deletion strains, locus YNL322C, strain KRE1 (second series), hits give low values 1.03 | S. cerevisiae deletion strains, locus YNL322C, strain KRE1, hits give low values 0.995 | S. cerevisiae deletion strains, locus YNR049C, strain mso1, hits give low values 1.02 | S. cerevisiae deletion strains, locus YNR052C, strain pop2, hits give low values 0.962 | S. cerevisiae deletion strains, locus YOL006C, strain TOP1, hits give low values 1.01 | S. cerevisiae deletion strains, locus YOL012C, strain htz1 1.86 | S. cerevisiae deletion strains, locus YOL147C, strain pex11, hits give low values 0.996 | S. cerevisiae deletion strains, locus YOR001W, strain rrp6, hits give low values 1.02 | S. cerevisiae deletion strains, locus YOR061W, strain CKA2, hits give low values 0.997 | S. cerevisiae deletion strains, locus YOR069W, strain VPS5, hits give low values 0.99 | S. cerevisiae deletion strains, locus YOR070C, strain gyp1, hits give low values 1 | S. cerevisiae deletion strains, locus YOR080W, strain dia2, hits give low values 0.999 | S. cerevisiae deletion strains, locus YOR083W, strain WHI5, hits give low values 1.03 | S. cerevisiae deletion strains, locus YOR106W, strain vam3, hits give low values 1.04 | S. cerevisiae deletion strains, locus YOR136W, strain idh2, hits give low values 0.982 | S. cerevisiae deletion strains, locus YOR144C, strain elg1, hits give low values 0.978 | S. cerevisiae deletion strains, locus YOR184W, strain ser1, hits give low values 0.946 | S. cerevisiae deletion strains, locus YOR231W, strain MKK1, hits give low values 1.01 | S. cerevisiae deletion strains, locus YOR265W, strain rbl2, hits give low values 1 | S. cerevisiae deletion strains, locus YOR270C, strain vph1, hits give low values 1.07 | S. cerevisiae deletion strains, locus YOR290C, strain snf2, hits give low values 1.02 | S. cerevisiae deletion strains, locus YOR316C, strain cot1, hits give low values 0.99 | S. cerevisiae deletion strains, locus YPL051W, strain arl3, hits give low values 1.05 | S. cerevisiae deletion strains, locus YPL055C, strain LGE1, hits give low values 1.03 | S. cerevisiae deletion strains, locus YPL078C, strain atp4, hits give low values 1.03 | S. cerevisiae deletion strains, locus YPL106C, strain sse1, hits give low values 1.02 | S. cerevisiae deletion strains, locus YPL240C, strain hsp82, hits give low values 1 | S. cerevisiae deletion strains, locus YPL241C, strain CIN2, hits give low values 0.992 | S. cerevisiae deletion strains, locus YPL256C, strain CLN2, hits give low values 1.03 | S. cerevisiae deletion strains, locus YPR119W, strain clb2, hits give low values 0.998 | S. cerevisiae deletion strains, locus YPR141C, strain kar3, hits give low values 0.995 | S. cerevisiae deletion strains, locus YPR163C, strain tif3, hits give low values 0.98 | S. cerevisiae deletion strains, locus YPR167C, strain met16, hits give low values 0.992 | S. cerevisiae deletion strains, strain wtn01, hits give low values 1.02 | S. cerevisiae strains, strain wild type, hits give low values 0.996
